Results reported in PubChem BioAssay AID1159580 (chemical genetic matrix, 2015).
Several values for one entry are separate records, joined by “and”; a condition that tells them apart may be missing. Identical values can stand only once. Out of some 5,500 compounds screened, about 2,000 (36%) were called active. Another 18% or so got no clear call; they are omitted. No stated cut-off is given here; in the data, active means normalized growth mostly below about 0.91 (no sharp cut-off); inconclusive means no clear call, values can overlap the other calls; inactive means mostly above about 0.92. Some of the results follow.

Experiment: chemical genetic growth profiling, strain panel (AID 1159580);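 further: tested at 20 µM; growth read once vehicle control cultures reached saturation at 30 °C; 1 = growth at the plate median or of vehicle wells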
Conditions: growth OD

Measured: normalized growth

O=C(O)c1cccnc1C(=O)O
inactive: S. cerevisiae deletion strains, locus YJR066W, strain TOR1, stronger effect = lower value 0.979 | S. cerevisiae deletion strains, locus YJR075W, strain HOC1, stronger effect = lower value 1.08 | S. cerevisiae deletion strains, locus YKL009W, strain mrt4, stronger effect = lower value 1.03 | S. cerevisiae deletion strains, locus YKL068W, stronger effect = lower value 0.982 | S. cerevisiae deletion strains, locus YKL085W, strain MDH1 (second series), stronger effect = lower value 0.982 | S. cerevisiae deletion strains, locus YKL085W, strain MDH1, stronger effect = lower value 0.982 | S. cerevisiae deletion strains, locus YKL160W, strain elf1, stronger effect = lower value 0.999 | S. cerevisiae deletion strains, locus YKL190W, strain CNB1, stronger effect = lower value 1.01 | S. cerevisiae deletion strains, locus YKR001C, strain vps1, stronger effect = lower value 0.986 | S. cerevisiae deletion strains, locus YKR026C, strain gcn3, stronger effect = lower value 0.981 | S. cerevisiae deletion strains, locus YKR091W, strain srl3, stronger effect = lower value 0.999 | S. cerevisiae deletion strains, locus YLL001W, strain dnm1, stronger effect = lower value 1.04 | S. cerevisiae deletion strains, locus YLL026W, stronger effect = lower value 1.01 | S. cerevisiae deletion strains, locus YLL041C, strain sdh2, stronger effect = lower value 1 | S. cerevisiae deletion strains, locus YLR027C, strain aat2, stronger effect = lower value 1.01 | S. cerevisiae deletion strains, locus YLR039C, strain RIC1, stronger effect = lower value 1.08 | S. cerevisiae deletion strains, locus YLR058C, strain SHM2, stronger effect = lower value 1.02 | S. cerevisiae deletion strains, locus YLR102C, strain apc9, stronger effect = lower value 0.985 | S. cerevisiae deletion strains, locus YLR113W, strain HOG1, stronger effect = lower value 0.996 | S. cerevisiae deletion strains, locus YLR221C, strain rsa3, stronger effect = lower value 1.04 | S. cerevisiae deletion strains, locus YLR258W, strain gsy2, stronger effect = lower value 1.01 | S. cerevisiae deletion strains, locus YLR262C, strain YPT6 (second series), stronger effect = lower value 1.01 | S. cerevisiae deletion strains, locus YLR262C, strain YPT6, stronger effect = lower value 1.09 | S. cerevisiae deletion strains, locus YLR268W, strain sec22, stronger effect = lower value 1.01 | S. cerevisiae deletion strains, locus YLR320W, strain mms22, stronger effect = lower value 1.04 | S. cerevisiae deletion strains, locus YLR330W, strain CHS5, stronger effect = lower value 1.01 | S. cerevisiae deletion strains, locus YLR342W, strain FKS1 (second series), stronger effect = lower value 1.01 | S. cerevisiae deletion strains, locus YLR342W, strain FKS1, stronger effect = lower value 1.01 | S. cerevisiae deletion strains, locus YLR357W, strain rsc2, stronger effect = lower value 0.987 | S. cerevisiae deletion strains, locus YLR370C, strain arc18, stronger effect = lower value 0.984 | S. cerevisiae deletion strains, locus YLR371W, strain rom2, stronger effect = lower value 0.986 | S. cerevisiae deletion strains, locus YLR384C, strain iki3, stronger effect = lower value 1.01 | S. cerevisiae deletion strains, locus YLR418C, strain cdc73, stronger effect = lower value 1.04 | S. cerevisiae deletion strains, locus YML016C, strain PPZ1, stronger effect = lower value 1.01 | S. cerevisiae deletion strains, locus YML032C, strain rad52, stronger effect = lower value 1.01 | S. cerevisiae deletion strains, locus YML120C, strain ndi1, stronger effect = lower value 1 | S. cerevisiae deletion strains, locus YML124C, strain tub3, stronger effect = lower value 0.989 | S. cerevisiae deletion strains, locus YMR058W, strain fet3, stronger effect = lower value 1 | S. cerevisiae deletion strains, locus YMR078C, strain ctf18, stronger effect = lower value 0.99 | S. cerevisiae deletion strains, locus YMR125W, strain sto1, stronger effect = lower value 1 | S. cerevisiae deletion strains, locus YMR129W, stronger effect = lower value 0.987 | S. cerevisiae deletion strains, locus YMR205C, strain PFK2, stronger effect = lower value 0.988 | S. cerevisiae deletion strains, locus YMR223W, strain ubp8, stronger effect = lower value 1.01 | S. cerevisiae deletion strains, locus YMR231W, strain pep5, stronger effect = lower value 0.996 | S. cerevisiae deletion strains, locus YMR307W, strain GAS1, stronger effect = lower value 1.02 and 0.993 | S. cerevisiae deletion strains, locus YNL067W, strain RPL9B, stronger effect = lower value 1.06 | S. cerevisiae deletion strains, locus YNL071W, strain lat1, stronger effect = lower value 0.998 | S. cerevisiae deletion strains, locus YNL128W, strain TEP1, stronger effect = lower value 1.03 and 1.01 | S. cerevisiae deletion strains, locus YNL175C, strain NOP13, stronger effect = lower value 1.02 | S. cerevisiae deletion strains, locus YNL183C, strain NPR1, stronger effect = lower value 0.934 | S. cerevisiae deletion strains, locus YNL197C, strain WHI3, stronger effect = lower value 1.01 | S. cerevisiae deletion strains, locus YNL209W, strain ssb2, stronger effect = lower value 0.994 | S. cerevisiae deletion strains, locus YNL224C, strain SQS1, stronger effect = lower value 0.998 | S. cerevisiae deletion strains, locus YNL233W, strain BNI4, stronger effect = lower value 1.06 | S. cerevisiae deletion strains, locus YNL248C, strain rpa49, stronger effect = lower value 0.997 | S. cerevisiae deletion strains, locus YNL250W, strain rad50, stronger effect = lower value 0.984 | S. cerevisiae deletion strains, locus YNL271C, strain bni1, stronger effect = lower value 0.962 | S. cerevisiae deletion strains, locus YNL298W, strain CLA4, stronger effect = lower value 0.977 | S. cerevisiae deletion strains, locus YNL307C, strain MCK1, stronger effect = lower value 1.01 | S. cerevisiae deletion strains, locus YNL322C, strain KRE1 (second series), stronger effect = lower value 0.985 | S. cerevisiae deletion strains, locus YNL322C, strain KRE1, stronger effect = lower value 1.01 | S. cerevisiae deletion strains, locus YNR049C, strain mso1, stronger effect = lower value 0.989 | S. cerevisiae deletion strains, locus YNR052C, strain pop2, stronger effect = lower value 0.996 | S. cerevisiae deletion strains, locus YOL006C, strain TOP1, stronger effect = lower value 1.11 | S. cerevisiae deletion strains, locus YOL012C, strain htz1 1.66 | S. cerevisiae deletion strains, locus YOL147C, strain pex11, stronger effect = lower value 0.99 | S. cerevisiae deletion strains, locus YOR001W, strain rrp6, stronger effect = lower value 1.04 | S. cerevisiae deletion strains, locus YOR061W, strain CKA2, stronger effect = lower value 1.02 | S. cerevisiae deletion strains, locus YOR069W, strain VPS5, stronger effect = lower value 1.02 | S. cerevisiae deletion strains, locus YOR070C, strain gyp1, stronger effect = lower value 0.998 | S. cerevisiae deletion strains, locus YOR080W, strain dia2, stronger effect = lower value 0.974 | S. cerevisiae deletion strains, locus YOR083W, strain WHI5 (second series), stronger effect = lower value 1.03 | S. cerevisiae deletion strains, locus YOR083W, strain WHI5, stronger effect = lower value 0.945 | S. cerevisiae deletion strains, locus YOR106W, strain vam3, stronger effect = lower value 0.991 | S. cerevisiae deletion strains, locus YOR136W, strain idh2, stronger effect = lower value 1.02 | S. cerevisiae deletion strains, locus YOR144C, strain elg1, stronger effect = lower value 0.979 | S. cerevisiae deletion strains, locus YOR184W, strain ser1, stronger effect = lower value 0.998 | S. cerevisiae deletion strains, locus YOR231W, strain MKK1, stronger effect = lower value 1.03 | S. cerevisiae deletion strains, locus YOR265W, strain rbl2, stronger effect = lower value 0.989 | S. cerevisiae deletion strains, locus YOR270C, strain vph1, stronger effect = lower value 0.984 | S. cerevisiae deletion strains, locus YOR290C, strain snf2, stronger effect = lower value 0.987 | S. cerevisiae deletion strains, locus YOR316C, strain cot1, stronger effect = lower value 0.993 | S. cerevisiae deletion strains, locus YPL051W, strain arl3, stronger effect = lower value 1.02 | S. cerevisiae deletion strains, locus YPL055C, strain LGE1, stronger effect = lower value 1.11 | S. cerevisiae deletion strains, locus YPL078C, strain atp4, stronger effect = lower value 1.05 | S. cerevisiae deletion strains, locus YPL106C, strain sse1, stronger effect = lower value 1.06 | S. cerevisiae deletion strains, locus YPL240C, strain hsp82, stronger effect = lower value 0.994 | S. cerevisiae deletion strains, locus YPL256C, strain CLN2, stronger effect = lower value 1 | S. cerevisiae deletion strains, locus YPR119W, strain clb2, stronger effect = lower value 0.988 | S. cerevisiae deletion strains, locus YPR141C, strain kar3, stronger effect = lower value 0.978 | S. cerevisiae deletion strains, locus YPR163C, strain tif3, stronger effect = lower value 0.996 | S. cerevisiae deletion strains, locus YPR167C, strain met16, stronger effect = lower value 0.983 | S. cerevisiae deletion strains, strain wtn01, stronger effect = lower value 0.997 | S. cerevisiae strains, strain wild type, stronger effect = lower value 1.02
